Inconclusive results are not listed. Active and inactive are the calls of the source.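 Rule for the calls, unless noted: active = response below a set limit, under 55% cells CD8-positive and vesicle-bound, and CD8 cells' 90th-percentile brightness under 279; inactive = the rest.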

Test [1] can be described thus: rapamycin-like changes in RPL19A-GFP expression – cell-based, S. cerevisiae, multiplex flow cytometry, primary screen (AID 1862; in the data active = percent of DMSO control GFP below about 86%;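 note: lower values mimic rapamycin by blocking the RPL19A rise seen in DMSO cells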). Conditions: S. cerevisiae RPL19A-GFP strain, flow cytometry fluorescence, 3 h; at 10 µM; stronger effect = lower value. For orientation: In flow cytometry, cells or beads pass a laser one at a time.
Test [2] in a line: TOR pathway GLN3 branch reporter MEP2-GFP changes – S. cerevisiae, multiplex flow cytometry, primary screen (AID 1867;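 active = GFP response, as percent of the DMSO control, above the screen-wide mean plus 3 SD, about 139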;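 note: median GFP channel fluorescence of barcode-gated MEP2-GFP cells measured by flow cytometry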). Particulars: S. cerevisiae MEP2-GFP strain, 3 h, at 10 µM, stronger effect = higher value, 100% means same as DMSO wells.
Test [3] in a line: TOR pathway RTG branch CIT2 reporter changes – S. cerevisiae, GFP fusion, multiplex flow cytometry, primary screen (AID 1870;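 active = percent response above a set limit, the screen-wide mean plus 3 SD, cut at about 130% in these data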;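 note: barcoded CIT2-GFP strain pooled with four other GFP strains with rapamycin as positive control; median GFP fluorescence per well over plate mean of DMSO wells so 100% = DMSO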). Particulars: S. cerevisiae CIT2-GFP expression, 3 h, at 10 µM, stronger effect = higher value.
The nature of test [4]: TOR pathway LAP4-GFP level changes – S. cerevisiae, multiplex flow cytometry, primary screen (AID 1873;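 active = GFP signal, as percent of the solvent control, above the screen mean plus 3 SD, about 149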). Conditions: S. cerevisiae LAP4-GFP expression, 3 h, at 10 µM, stronger effect = higher value.
Test [5] is described as follows: yeast AGP1-GFP level changes, GLN3 branch – cell-based, multiplex flow cytometry, S. cerevisiae, primary screen (AID 1887;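 active = GFP signal above the screen-wide mean plus 3 SD, that is over about 124.5% of the solvent control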;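 note: AGP1-GFP fusion strain of S. cerevisiae within a five-strain barcoded multiplex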). Conditions: 3 h, at 10 µM, stronger effect = higher value.
Test [6] in a line: reduced mouse 2C T cell binding to pMHC/ICAM-1 vesicles – MLPCN validation set, flow cytometry, LFA-1/ICAM-1 modulator project, pilot screen (AID 2523).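 For vesicle binding response: mean PE anti-B7-1 fluorescence of CD8+ cells relative to row control; 100% = QL9-loaded vesicles with DMSO vehicle in the same plate row.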 Conditions: 2C mouse CD8+ T cells, at 7 µM, stronger effect = lower value; double positive events: measured here: CD8+/vesicle+ event percentage.
Test [7] has as its target Integrin beta-1 (Homo sapiens) + Integrin alpha-4 (Homo sapiens) (UniProt P13612+P05556). The experiment in a line: alpha4beta1 integrin LIBS antibody binding reduction – U937 cells, HUTS-21 mAb, flow cytometry, validation set, VLA-4 allosteric modulator project, pilot screen (AID 2674;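 active = inhibition above 50%, about 3 SD of the validation set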;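 note: antibody binding induced by the VLA-4 ligand LDV present at three times its Kd; 0% = LDV ligand with antibody and no compound and 100% = antibody without LDV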). Particulars: HUTS-21 LIBS mAb binding, at 6.7 µM, stronger effect = higher value, binding induced by LDV ligand.

Test [8] in a line: calorie-restriction mimetic ROS inhibitors, yeast – validation compound set, pilot screen (AID 2706;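 active = superoxide response below 65% of plate, a cut near 3 SD across the whole screen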;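 note: yeast exposed to compound for one week at 30 degrees C before staining; 100% = mean of all compound wells on the same plate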). Particulars: S. cerevisiae aging, superoxide DHE fluorescence; at 10 µM; stronger effect = lower value.
Test [9] addresses Beta-adrenergic receptor kinase 1 (Homo sapiens) (UniProt P25098). The experiment in a line: GRK2 binders displacing RNA aptamer, biochemical, validation, human GRK2, bead flow cytometry (AID 488806;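 active = aptamer binding inhibition above 30%, about 3 SD of noise from non-fluorescent compounds; inactive = inhibition at or below 30%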). Conditions: bead-bound GRK2, FAM-aptamer displacement, at 10 µM, stronger effect = higher value.
For test [10], the target named is Beta-2 adrenergic receptor (Homo sapiens) (UniProt P07550). The experiment in a line: agonist-induced loss of surface beta2AR – cell-based, FAP fluorogen, flow cytometry, validation set, pilot screen (AID 504459;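 active = percent response above 42, roughly 3 SD of non-fluorescent test compounds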;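 note: agonist-driven loss of surface beta2AR via internalization measured by FAP dye flow cytometry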). Particulars: Am2.2-beta2AR cells, at 10 µM, stronger effect = higher value.
Test [11] concerns the target AP-2 complex subunit beta (Homo sapiens) (UniProt P63010). The experiment in a line: beta-arrestin/AP2 interaction blockers – biochemical, validation set, GST-AP2 beads, flow cytometry, pilot screen (AID 504541;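 active = inhibition above 54%, about 3 SD of non-fluorescent compounds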;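 note: AP2 carries R879A mutation and is captured from E. coli lysate; bead-bound FITC arrestin peptide fluorescence measuring arrestin peptide binding to AP2; 0% = DMSO wells and 100% = excess unlabeled arrestin peptide control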). Conditions: FITC arrestin peptide, at 10 µM, stronger effect = higher value, AP2 beta2 appendage fragment, R879A mutant.
Test [12] is described as follows: cytosolic pH regulators acting via V-ATPase – S. cerevisiae, pHLuorin, HTS validation (AID 504600; in the data active = response above about 15%;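 note: plate controls were DMSO for no effect and reference compound for full effect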). Conditions: V-ATPase proton transport, at 10 µM, stronger effect = higher value.
Test [13] deals with anti-desmoglein-3 scFv antibody binding to human DSG3. The experiment in a line: blockers of pathogenic pemphigus antibody–desmoglein-3 binding – biochemical, validation compound set, bead-based, flow cytometry, pilot screen (AID 588368;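 active = binding below the plate cutoff, the plate median minus 3 SD, with a reading above zero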;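 note: signal is the median channel fluorescence of bead-bound GFP antibody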). Conditions: Protein G beads, DSG3-Fc, scFv-GFP binding, at 10 µM, stronger effect = lower value.
Test [14] is described as follows: Nile Red efflux blockade in pump-expressing yeast – validation compound set, multiplex, phenotypic, pilot screen (AID 588506;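 active = efflux inhibition above 0.42, the validation set average plus 4 SD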;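 note: Nile Red retained in cells so higher fluorescence means more efflux inhibition; 0 = negative control wells and 1 = enniatin B 25 µM full block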). Particulars: S. cerevisiae pump-expressing triplex, Nile Red efflux flow cytometry; at 10 µM; stronger effect = higher value; the pumps come from Candida albicans.
The target of test [15] is ATP-binding cassette sub-family B member 6 (Homo sapiens) (UniProt Q9NP58). The experiment in a line: blockers of ABCB6-driven porphyrin uptake – K562-ABCB6 cells, flow cytometry, validation set, pilot screen (AID 588550;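 active = inhibition above the screen-wide mean plus 3 SD, about 51%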;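 note: 0% = DMSO wells and 100% = benzethonium chloride 70 µM positive control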). Particulars: K562-ABCB6 porphyrin accumulation, 1 h, at 10 µM, stronger effect = higher value.
Test [16] in a line: AML differentiation inducers, ER-HoxA9 marrow cells – cell-based, GFP/MAC1 double positive, flow cytometry, validation set, primary screen (AID 588685;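 active = differentiation response of at least 50%, scaled between solvent and reference control, from cells with both markers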;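 note: compound exposure lasts four days before antibody staining and flow analysis; 0% = DMSO wells and 100% = 5 µM fulvestrant positive control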). Conditions: stronger effect = higher value, normalized: vehicle 0, fulvestrant 100.

Sequence of ATP-binding cassette sub-family B member 6 (Homo sapiens) (Q9NP58 whole entry, looked up): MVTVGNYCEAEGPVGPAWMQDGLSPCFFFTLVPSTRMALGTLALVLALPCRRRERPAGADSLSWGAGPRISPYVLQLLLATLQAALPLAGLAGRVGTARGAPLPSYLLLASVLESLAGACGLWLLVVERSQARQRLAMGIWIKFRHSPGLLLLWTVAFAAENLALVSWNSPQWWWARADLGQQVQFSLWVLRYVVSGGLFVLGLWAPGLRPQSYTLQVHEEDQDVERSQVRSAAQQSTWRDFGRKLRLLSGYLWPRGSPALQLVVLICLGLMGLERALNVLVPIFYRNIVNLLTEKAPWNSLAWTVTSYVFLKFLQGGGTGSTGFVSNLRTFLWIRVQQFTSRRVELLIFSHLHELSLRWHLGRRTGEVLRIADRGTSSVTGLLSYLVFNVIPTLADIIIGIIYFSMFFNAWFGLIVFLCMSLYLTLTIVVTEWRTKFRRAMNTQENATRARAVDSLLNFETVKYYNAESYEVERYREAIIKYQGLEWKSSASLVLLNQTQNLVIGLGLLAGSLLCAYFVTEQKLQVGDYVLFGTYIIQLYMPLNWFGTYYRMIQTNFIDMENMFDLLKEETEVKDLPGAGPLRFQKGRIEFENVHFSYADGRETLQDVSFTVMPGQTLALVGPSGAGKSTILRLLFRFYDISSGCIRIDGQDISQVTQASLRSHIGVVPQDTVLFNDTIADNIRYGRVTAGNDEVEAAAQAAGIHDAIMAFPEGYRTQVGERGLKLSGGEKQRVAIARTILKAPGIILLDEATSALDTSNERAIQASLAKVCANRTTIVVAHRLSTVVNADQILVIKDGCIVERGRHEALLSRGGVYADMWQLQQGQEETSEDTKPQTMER
Sequence of Beta-adrenergic receptor kinase 1 (Homo sapiens) (P25098 whole entry, looked up): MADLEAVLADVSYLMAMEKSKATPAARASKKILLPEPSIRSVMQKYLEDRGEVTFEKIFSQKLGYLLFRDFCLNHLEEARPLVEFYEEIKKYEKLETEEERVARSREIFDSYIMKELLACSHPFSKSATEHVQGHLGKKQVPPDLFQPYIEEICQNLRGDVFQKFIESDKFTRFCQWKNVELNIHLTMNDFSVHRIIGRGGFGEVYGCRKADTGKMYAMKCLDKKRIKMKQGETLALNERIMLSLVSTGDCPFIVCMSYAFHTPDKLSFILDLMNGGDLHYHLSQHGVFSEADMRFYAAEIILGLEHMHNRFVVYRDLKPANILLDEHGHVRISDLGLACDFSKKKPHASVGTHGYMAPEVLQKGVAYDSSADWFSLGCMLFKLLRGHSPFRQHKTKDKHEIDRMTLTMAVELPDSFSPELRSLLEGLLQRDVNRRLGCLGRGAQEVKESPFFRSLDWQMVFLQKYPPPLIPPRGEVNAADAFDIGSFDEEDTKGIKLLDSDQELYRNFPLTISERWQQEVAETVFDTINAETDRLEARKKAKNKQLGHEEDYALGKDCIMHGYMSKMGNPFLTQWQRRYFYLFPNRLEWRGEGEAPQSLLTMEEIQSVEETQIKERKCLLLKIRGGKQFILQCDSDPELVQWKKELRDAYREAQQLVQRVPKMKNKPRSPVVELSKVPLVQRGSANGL
Sequence of Integrin beta-1 (Homo sapiens) + Integrin alpha-4 (Homo sapiens) (P05556 whole entry, looked up): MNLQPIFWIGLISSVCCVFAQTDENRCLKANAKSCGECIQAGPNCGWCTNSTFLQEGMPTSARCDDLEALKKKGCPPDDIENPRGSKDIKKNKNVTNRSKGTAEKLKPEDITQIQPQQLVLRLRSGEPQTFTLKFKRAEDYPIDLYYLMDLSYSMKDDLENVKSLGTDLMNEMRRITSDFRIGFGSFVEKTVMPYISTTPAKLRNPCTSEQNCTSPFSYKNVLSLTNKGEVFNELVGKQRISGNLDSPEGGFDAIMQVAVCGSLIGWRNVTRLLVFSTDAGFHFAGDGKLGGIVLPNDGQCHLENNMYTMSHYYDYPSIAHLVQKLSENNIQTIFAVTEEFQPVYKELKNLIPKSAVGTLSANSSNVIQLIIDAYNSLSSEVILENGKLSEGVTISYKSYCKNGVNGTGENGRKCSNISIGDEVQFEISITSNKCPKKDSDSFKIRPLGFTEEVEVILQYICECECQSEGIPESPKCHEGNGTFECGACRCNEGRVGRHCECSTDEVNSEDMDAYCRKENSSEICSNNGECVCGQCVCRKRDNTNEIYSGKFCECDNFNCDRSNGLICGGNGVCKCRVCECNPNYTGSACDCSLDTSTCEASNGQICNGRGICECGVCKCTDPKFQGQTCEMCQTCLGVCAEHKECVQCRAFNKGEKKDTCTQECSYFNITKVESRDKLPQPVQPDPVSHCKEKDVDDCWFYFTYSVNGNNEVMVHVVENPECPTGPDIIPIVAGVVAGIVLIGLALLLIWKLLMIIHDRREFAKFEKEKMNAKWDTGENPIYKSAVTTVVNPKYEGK
Sequence of Integrin beta-1 (Homo sapiens) + Integrin alpha-4 (Homo sapiens) (P13612 whole entry, looked up): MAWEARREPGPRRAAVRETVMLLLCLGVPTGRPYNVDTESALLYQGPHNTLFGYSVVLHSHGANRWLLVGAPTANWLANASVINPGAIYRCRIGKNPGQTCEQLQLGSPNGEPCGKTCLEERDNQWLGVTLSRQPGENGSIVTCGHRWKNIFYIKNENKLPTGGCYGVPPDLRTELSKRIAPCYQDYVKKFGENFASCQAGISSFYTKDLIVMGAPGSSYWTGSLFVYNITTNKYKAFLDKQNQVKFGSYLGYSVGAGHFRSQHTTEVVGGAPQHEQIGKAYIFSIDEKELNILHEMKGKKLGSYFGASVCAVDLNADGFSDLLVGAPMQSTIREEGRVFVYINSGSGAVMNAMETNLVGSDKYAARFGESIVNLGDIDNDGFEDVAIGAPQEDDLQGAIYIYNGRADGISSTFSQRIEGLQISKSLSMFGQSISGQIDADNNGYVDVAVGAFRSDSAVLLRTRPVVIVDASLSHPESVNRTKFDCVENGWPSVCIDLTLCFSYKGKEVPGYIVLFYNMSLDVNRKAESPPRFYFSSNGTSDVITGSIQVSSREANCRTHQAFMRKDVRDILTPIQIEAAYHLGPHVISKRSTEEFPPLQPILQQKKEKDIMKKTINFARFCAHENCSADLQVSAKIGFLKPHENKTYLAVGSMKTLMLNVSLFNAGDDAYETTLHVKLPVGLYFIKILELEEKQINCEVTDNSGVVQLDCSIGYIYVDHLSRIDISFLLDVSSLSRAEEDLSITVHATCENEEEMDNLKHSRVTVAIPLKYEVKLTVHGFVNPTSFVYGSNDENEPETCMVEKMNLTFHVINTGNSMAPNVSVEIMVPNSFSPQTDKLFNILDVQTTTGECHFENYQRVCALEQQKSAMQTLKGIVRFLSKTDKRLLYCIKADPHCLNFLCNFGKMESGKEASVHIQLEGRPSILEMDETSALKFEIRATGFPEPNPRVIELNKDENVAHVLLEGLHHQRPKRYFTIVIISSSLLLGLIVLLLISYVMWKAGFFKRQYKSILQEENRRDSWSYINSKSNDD
Sequence of Beta-2 adrenergic receptor (Homo sapiens) (P07550 whole entry, looked up): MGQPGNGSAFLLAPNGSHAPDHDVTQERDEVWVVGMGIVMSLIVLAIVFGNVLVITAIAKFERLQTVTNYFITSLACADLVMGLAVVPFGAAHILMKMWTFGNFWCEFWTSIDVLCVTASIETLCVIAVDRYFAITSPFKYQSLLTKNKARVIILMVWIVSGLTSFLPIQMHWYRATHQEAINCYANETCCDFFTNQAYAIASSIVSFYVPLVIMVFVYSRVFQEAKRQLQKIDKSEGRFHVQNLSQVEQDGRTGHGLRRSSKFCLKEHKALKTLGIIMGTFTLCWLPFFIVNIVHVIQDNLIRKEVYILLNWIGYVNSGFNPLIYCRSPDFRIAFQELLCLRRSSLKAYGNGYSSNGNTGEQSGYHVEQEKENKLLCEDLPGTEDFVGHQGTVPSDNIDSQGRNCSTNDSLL
Sequence of AP-2 complex subunit beta (Homo sapiens) (P63010 whole entry, looked up, the tested form may be a part, one chain of several): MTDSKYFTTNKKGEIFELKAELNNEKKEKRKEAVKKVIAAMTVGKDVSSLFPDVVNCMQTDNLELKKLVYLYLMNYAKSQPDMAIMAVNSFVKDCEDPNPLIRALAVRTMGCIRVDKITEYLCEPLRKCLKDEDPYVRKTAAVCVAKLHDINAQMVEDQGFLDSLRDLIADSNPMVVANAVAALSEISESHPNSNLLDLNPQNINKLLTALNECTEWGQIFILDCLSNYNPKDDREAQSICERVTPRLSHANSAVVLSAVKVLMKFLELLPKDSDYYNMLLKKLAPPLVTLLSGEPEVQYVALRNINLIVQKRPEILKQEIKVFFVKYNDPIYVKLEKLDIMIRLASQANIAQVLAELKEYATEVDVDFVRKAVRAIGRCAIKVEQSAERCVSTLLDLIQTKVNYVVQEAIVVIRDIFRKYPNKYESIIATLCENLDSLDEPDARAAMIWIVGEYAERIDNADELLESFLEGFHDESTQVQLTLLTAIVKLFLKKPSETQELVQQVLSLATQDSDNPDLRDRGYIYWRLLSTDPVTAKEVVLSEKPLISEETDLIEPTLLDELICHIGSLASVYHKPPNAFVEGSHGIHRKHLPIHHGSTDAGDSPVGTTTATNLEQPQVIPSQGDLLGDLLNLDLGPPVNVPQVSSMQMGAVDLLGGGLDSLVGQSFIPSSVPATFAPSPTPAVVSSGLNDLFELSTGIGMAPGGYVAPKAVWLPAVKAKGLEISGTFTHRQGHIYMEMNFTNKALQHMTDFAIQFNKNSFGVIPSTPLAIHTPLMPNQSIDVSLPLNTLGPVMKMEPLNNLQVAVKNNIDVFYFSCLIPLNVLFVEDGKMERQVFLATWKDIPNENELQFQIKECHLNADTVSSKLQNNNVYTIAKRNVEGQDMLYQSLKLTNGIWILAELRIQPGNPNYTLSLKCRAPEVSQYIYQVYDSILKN

One may read the inhibition as the change of the read-out against control, counted positive when it falls. For the compound `CS(=O)(=O)NCc1ccc(C(=O)NCc2ccccc2)cc1`, the percent of DMSO control GFP in test [1] was 98.4% (inactive). The GFP response vs DMSO is 107% (inactive) in test [2] and 127% (inactive) in [4]. Further, the percent response of DMSO control in [3] was 100% (inactive). The GFP response, % of DMSO in test [5] is 123% (inactive). Further, in test [6], the double positive events was determined as 55.6%. In test [6], the vesicle binding response is 174% (inactive). For the same compound, the inhibition in test [7] is -19% (inactive); in test [11], -12% (inactive); in test [15], -5% (inactive). Besides, the superoxide response (% of plate) in test [8] was 105% (inactive). Besides, the aptamer binding inhibition in test [9] is -8% (inactive). The response in [10] was -27.9% (inactive); in test [12], 4.07% (inactive). In addition, in [13], the binding (% of control) is 98.7% (inactive). The efflux inhibition (fraction of control) in [14] was -0.04 (inactive). Moreover, the differentiation response in test [16] is -3.02% (inactive).

Consider `O=c1cc(CN2CCN(c3cccc(Cl)c3)CC2)c2cc(O)c(-c3ccccc3)cc2o1`, for which, in test [1], the percent of DMSO control GFP is 93% (inactive). Besides, the figures for the GFP response vs DMSO in test [2] and in test [4] were 133% (inactive) and 83.1% (inactive), respectively. Besides, the percent response of DMSO control in test [3] is 102% (inactive). Also, the GFP response, % of DMSO in [5] is 92.8% (inactive). The double positive events in [6] was found to be 69.1%. For the same compound, the vesicle binding response in test [6] was 265% (inactive). The inhibition in [7] was 0.64% (inactive); in test [11], -0.51% (inactive); in test [15], 11% (inactive). For the same compound, in test [8], the superoxide response (% of plate) was 113% (inactive). Besides, the aptamer binding inhibition in test [9] is 0% (inactive). Also, the response is 6.6% (inactive) in test [10] and -1.13% (inactive) in [12]. For the same compound, in test [13], the binding (% of control) was 97.8% (inactive). In test [14], the efflux inhibition (fraction of control) is -0.02 (inactive). Also, the differentiation response in test [16] is -12.3% (inactive).

On to `COc1ccccc1N1CCN(CC(O)COc2cccc3ccccc23)CC1` (stereo not given), for which the percent of DMSO control GFP in [1] is 102% (inactive). Moreover, the GFP response vs DMSO was 105% (inactive) in test [2] and 109% (inactive) in test [4]. Further, the percent response of DMSO control in test [3] is 98.3% (inactive). The GFP response, % of DMSO in test [5] was 118% (inactive). The double positive events in [6] stood at 64.3%. Moreover, in test [6], the vesicle binding response is 192% (inactive). Also, the inhibition was 8.25% (inactive) in [7], -5.11% (inactive) in [11] and -4% (inactive) in test [15]. For the same compound, the superoxide response (% of plate) in test [8] was 97.5% (inactive). In addition, the aptamer binding inhibition in [9] was 6% (inactive). Moreover, the response in test [10] was -24.7% (inactive); in [12] it was 5.97% (inactive). For the same compound, the binding (% of control) in test [13] was 107% (inactive). For the same compound, in test [14], the efflux inhibition (fraction of control) is -0.09 (inactive). In addition, in test [16], the differentiation response was 4.86% (inactive).

`O=C(/C=C/c1ccccc1)NCC1(c2ccccc2)CCOCC1`: the percent of DMSO control GFP in [1] is 101% (inactive). The GFP response vs DMSO is 104% (inactive) in test [2] and 117% (inactive) in test [4]. In addition, the percent response of DMSO control in test [3] was 101% (inactive). Also, the GFP response, % of DMSO in test [5] is 103% (inactive). In test [6], the double positive events worked out at 64.3%. Also, the vesicle binding response in [6] is 255% (inactive). The inhibition in [7] was -18.2% (inactive); in test [11], 63.9% (active); in [15] it was 3% (inactive). Moreover, the superoxide response (% of plate) in test [8] was 99.2% (inactive). Further, the aptamer binding inhibition in [9] is -1% (inactive). Besides, the results for the response in test [10] and in [12] were -8.35% (inactive) and -9.57% (inactive), respectively. Also, the binding (% of control) in [13] was 97% (inactive). In [14], the efflux inhibition (fraction of control) is -0.21 (inactive). Besides, the differentiation response in test [16] is -15.2% (inactive).

Regarding `CCCC(CCC)C(=O)OC1C[C@H]2CC[C@@H](C1)[N+]2(C)C` (stereo not given in full), the percent of DMSO control GFP in [1] is 95.2% (inactive). Besides, the GFP response vs DMSO in [2] was 132% (inactive); in test [4], 80.9% (inactive). In test [3], the percent response of DMSO control was 93.9% (inactive). Also, the GFP response, % of DMSO in [5] is 94.9% (inactive). Moreover, in test [6], the double positive events stood at 59.5%. Besides, in test [6], the vesicle binding response was 155% (inactive). Also, the inhibition was 14.2% (inactive) in [7], -1.17% (inactive) in [11] and 9% (inactive) in test [15]. The superoxide response (% of plate) in test [8] is 108% (inactive). Also, the aptamer binding inhibition in test [9] was 7% (inactive). Further, the response was -2.34% (inactive) in test [10] and 0.47% (inactive) in test [12]. Further, the binding (% of control) in [13] was 101% (inactive). In addition, the efflux inhibition (fraction of control) in test [14] was 0.27 (inactive). Further, in [16], the differentiation response is 3.28% (inactive).

Source of the values: PubChem BioAssay.
